Several values for one entry are separate records, joined by “and”; a condition that tells them apart may be missing. Identical values can stand only once. Hit rate of the full screen: of about 16,000 compounds, about 5,700 (36%) were called active. Another 24% or so got no clear call; they are omitted. Calls follow the shape of the dose curve; as a rule, active = well fitted curve in the direction sought with a large enough effect; inconclusive = small, poorly fitted or top-dose-only effect, or effect the other way; inactive = no such curve, though single readings can be large or run the other way. Some of the results follow.
Biological target: Cytochrome P450 1A2 (Homo sapiens) (UniProt P05177)
Sequence (P05177 whole entry, looked up): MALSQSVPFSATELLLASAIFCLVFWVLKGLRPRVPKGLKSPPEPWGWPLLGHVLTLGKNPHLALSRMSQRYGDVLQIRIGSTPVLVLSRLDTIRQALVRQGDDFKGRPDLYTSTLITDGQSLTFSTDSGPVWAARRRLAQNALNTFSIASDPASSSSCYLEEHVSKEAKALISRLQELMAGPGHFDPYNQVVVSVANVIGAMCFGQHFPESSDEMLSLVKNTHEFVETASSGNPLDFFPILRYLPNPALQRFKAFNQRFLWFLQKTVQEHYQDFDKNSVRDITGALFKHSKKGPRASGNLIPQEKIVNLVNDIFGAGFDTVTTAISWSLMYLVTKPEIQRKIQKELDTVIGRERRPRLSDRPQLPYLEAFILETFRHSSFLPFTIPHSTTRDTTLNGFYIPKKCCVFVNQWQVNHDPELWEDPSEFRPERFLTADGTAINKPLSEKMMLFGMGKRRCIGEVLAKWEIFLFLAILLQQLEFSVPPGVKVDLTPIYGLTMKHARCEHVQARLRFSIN
Assay: Cytochrome panel assay with activity outcomes
Details: recombinant CYP, pro-luciferin dealkylation, luminescence, p450-cyp1a2; series mostly up to 57.1 µM; activity, negative = inhibition: at the top concentration
% is scaled to controls: 0 for no effect and ±100 for the full control effect.

Compound	activity, negative = inhibition	AC50
CC(NC(=O)OCc1ccccc1)C(=O)NCC1CCCO1 (configuration not stated)		12.6 µM (active)
NCCNC(=O)c1ncsc1-c1cccc(F)c1		10 µM (active)
O=C(O)/C=C(/C(=O)O)[C@]12CCN3CC4=CCO[C@@H]5CC(=O)N[C@@H]1[C@H]5[C@H]4C[C@H]32	-15% [at 2.29 µM] (inactive)	
CCCCNC(=O)NS(=O)(=O)c1ccc(C)cc1	-9.95% [at 25.6 µM] (inactive)	
O=c1cnc2cnc(N3CCOCC3)nc2n1C[C@H]1CCCO1		10 µM (active)
CN(C)C(=O)c1ccc(-c2ccc3ncnc(N4CCOCC4)c3c2)cc1	-16.8% (inactive)	
Oc1cc2c(cc1O)[C@H](c1ccccc1)CNCC2	-4.19% (inactive)	
Cl/C(=C\n1cncn1)c1ccc(Cl)cc1Cl		0.0631 µM (active)
CC(=O)N1CCC[C@@]2(CCN(c3ncccn3)C2)C1	6.47% (inactive)	
Cc1noc(C)c1C(=O)N1CCC2(CCCN(Cc3ccccc3)C2)CC1	-10.7% (inactive)	
NNC(=O)c1nn(-c2ccc(Cl)cc2)ccc1=O		15.8 µM (active)
O=C(c1csnn1)N1CCC[C@@]2(CCN(c3ccncc3)C2)C1	-17.8% (inactive)	
CC1CCC(=NNC(=O)Cc2ccccc2)CC1 (configuration not stated)	-16.9% (inactive)	
NOCC(=O)O	-5.6% (inactive)	
CC(=O)N(/N=C/c1cccc(C)c1)c1nc(-c2ccc(Br)cc2)cs1		1.41 µM (active)
O=C(Oc1ccccc1)N1CCC2(CC1)CN(c1ccncc1)C2	0.506% (inactive)	
O=c1ncn(-c2ccccc2F)c2ncccc12	-9.76% (inactive)	
O=C(c1ccco1)N1CCC2(CC1)CN(C(c1ccccc1)c1ccccc1)C2	-18.6% (inactive)	
O=C(c1ccco1)N1CCC2(CC1)CN(c1ccccn1)C2	-2.55% (inactive)	
Cc1nc2cnc(N3CCN(C)CC3)nc2n(Cc2cccs2)c1=O		12.6 µM (active)
CN=c1nc(-c2ccccc2)n(-c2ccccc2)s1		5.01 µM (active)
CC(C)(C)c1ccc(C(=O)c2c[nH]c(C(=O)NCCCn3ccnc3)c2)cc1		5.62 µM (active)
COc1ccc(CCCO[C@@H](Cn2ccnc2)c2ccc(OC)cc2)cc1		0.0158 µM (active)
CCCn1nc(C(=O)NCC(C)(C)N2CCOCC2)c2ccccc2c1=O	-25.2% (inactive)	
CCN(CC)C(=S)SSC(=S)N(CC)CC		6.31 µM (active) and 1.58 µM (active)

Compound	activity, negative = inhibition	AC50
NS(=O)(=O)c1ccc(NCc2nc3ccccc3[nH]2)cc1	-18.8% [at 2.29 µM] (inactive)	
CN(C)c1ccc(-c2noc(C3CCN(S(=O)(=O)c4cccc(C(=O)O)c4)CC3)n2)cc1	-19.7% (inactive)	
COc1cccc(-c2nccc(N(C)Cc3ccco3)n2)c1		0.631 µM (active)
CCCCCc1nc2c(C#N)c(-c3ccc(Cl)cc3)ccn2n1		8.91 µM (active)
Cc1cc(C)cc(N(C(=O)c2ccccn2)C(C(=O)NC2CCCCC2)c2cccs2)c1 (configuration not stated)	-5.91% (inactive)	
Cc1noc(C)c1-c1cc(Nc2ccc(F)cc2)ncn1		0.501 µM (active)
COC(=O)[C@@]1(Cc2ccccc2)[C@H]2c3cc(C(=O)N4CCCC4)n(CCc4ccccn4)c3C[C@H]2CN1C(=O)c1ccccc1	-11.2% (inactive)	
Cc1noc(C)c1-c1nccc(NCc2cccs2)n1		0.501 µM (active)
CNC(=O)NC(=S)NC(=O)c1ccc(OC)cc1		10 µM (active)
Nc1c(N=Nc2cccc(Cl)c2)c(=O)[nH]n1-c1ccccc1		2 µM (active)
CCNc1ncc2nc(CCc3ccccc3)c(=O)n(C3CC3)c2n1		3.16 µM (active)
COc1cccc(/C(O)=C2/C(=O)C(=O)N(c3cc(C)on3)C2c2cccs2)c1 (configuration not stated)	-13.9% (inactive)	
CCCCN(C)S(=O)(=O)c1ccc(C(=O)Nc2nnc(CSC)o2)cc1	5.83% (inactive)	
Nc1ccc(S(=O)(=O)Nc2ncccn2)cc1	-0.15% [at 25.6 µM] (inactive)	
CCOC(=O)c1ccccc1Oc1c(F)c(F)nc(NCCO)c1F		8.91 µM (active)
COc1ncc2nc(-c3cc(F)cc(F)c3)c(=O)n(C)c2n1		2 µM (active)
O=S1(=O)[C@H]([C@H]2CC3c4ccccc4C2c2ccccc23)[C@@H](N2CCCCC2)[C@@H]1c1ccccc1	1.63% [at 2.29 µM] (inactive)	
CCCn1nnnc1NC(=O)COc1ccc(Cl)cc1C		14.1 µM (active)
O=C(CCCn1c(=S)[nH]c2ccc(Br)cc2c1=O)NCC1CCCO1 (configuration not stated)		4.47 µM (active)
O=C1CCCC=C1[C@@H](O)CCOC(c1ccccc1)(c1ccccc1)c1ccccc1	-6.79% [at 11.4 µM] (inactive)	
CC(C)OC(=O)CC12CN(C)CC(CC(=O)OC(C)C)(CN(C)C1)C2=O	-15.3% (inactive)	
CN(C)Cc1ccccc1-c1ccc2ncnc(NC3CCNCC3)c2c1	-9.16% (inactive)	
COC(=O)CSc1nnc(CNc2ccc(Cl)cc2)n1-c1ccccc1		12.6 µM (active)
CC1Cc2ccccc2N1C(=O)Cn1cc([N+](=O)[O-])cn1 (configuration not stated)	-18.3% (inactive)	
CCN(CC)CC#CCC(C)(c1ccccc1)c1ccccc1	-22.5% (inactive)	

Compound	activity, negative = inhibition	AC50
Cc1ccccc1C(C(=O)NCc1ccccc1)N(Cc1ccco1)C(=O)c1ccccn1 (configuration not stated)	-0.421% (inactive)	
CCCc1ncc(C[n+]2ccccc2C)c(N)n1		inactive
Fc1ccc(Nc2ccnc(-c3ccc4c(c3)OCO4)n2)cc1		0.631 µM (active)
COc1ccccc1CN1CCC2(CC1)CCN(C(=O)c1c(C)noc1C)CC2	-17.2% (inactive)	
O=C(NC(=S)Nc1ccc(Br)cn1)c1cncc(Br)c1		0.282 µM (active)
COC(=O)N1CCC2(CCN(Cc3ccccc3OC)CC2)CC1	2.41% (inactive)	
CCCCN1CCC(CCC(=O)c2cc(Cl)c(N)cc2OC)CC1	-39% (inactive)	
CCOC(=O)[C@]1(CC(=O)O)CCCC1=O	-12.7% [at 11.4 µM] (inactive)	
Brc1ccccc1OCCOCCOc1cccc2cccnc12		2.24 µM (active)
O=CN[C@@H](Cc1cnc[nH]1)C(=O)O	-8.82% [at 11.4 µM] (inactive)	
Cc1ccc(CN2C(=O)CCC2C(=O)NCc2cccnc2)cc1 (configuration not stated)	1.64% (inactive)	
CN1CCc2[nH]nc(-c3n[nH]c4c3CN(C)CC4)c2C1	-15.6% [at 11.4 µM] (inactive)	
N#Cc1cccc(NC(=O)N2CC[C@@]3(CCCNC3)C2)c1	-17.6% (inactive)	
FC(F)(F)c1ccccc1-c1ccc2ncnc(N3CCOCC3)c2c1		0.251 µM (active)
C[N+](C)(C)CCO	-2.79% (inactive)	
CCOCc1cnc(C)nc1NCC(=O)c1c(C)[nH]c2ccccc12	9.26% (inactive)	
Cc1ccc(NC(=O)CN2CCC(NC(=O)Cc3ccccc3)CC2)cc1C	-9.71% (inactive)	
CN(C)Cc1ccccc1-c1nc(N(C)Cc2ccco2)c2ccccc2n1		0.794 µM (active)
Cc1cccc(C)c1NC(=O)CSc1nc(C)c(CC(=O)c2ccc(Br)cc2)c(C)c1C#N	-4.64% (inactive)	
Cc1ccc(C)c(NC(=O)C2(C)CC3c4ccccc4C2c2ccccc23)c1 (configuration not stated)	-20.1% (inactive)	
CNC(=S)NNC(=O)c1sccc1OCc1ccc(C)cc1		5.01 µM (active)
CN(C)c1nc(C#N)nc(N2CCOCC2)n1		1.58 µM (active)
Fc1ccc(CN(C2=NCCN2)c2c(Cl)cccc2Cl)cc1	6.63% (inactive)	
Cc1ccc(S(=O)(=O)c2c(C)nn(C(C)(C)C)c2OC(=O)c2cccs2)cc1	-25.5% (inactive)	
COc1ccc(NC(=O)CCNS(=O)(=O)c2ccc3c(c2)CCC(=O)N3)cc1	0.443% (inactive)	

Compound	activity, negative = inhibition	AC50
Cc1cc(C)nc(NC(=O)c2cccc([N+](=O)[O-])c2C)n1	-3.25% (inactive)	
CCOc1ccc2nc3cc(N=Nc4ccc(N)nc4N)ccc3c(N)c2c1		0.794 µM (active)
COC(=O)CNC(=O)CCCCC(=O)NCC(=O)OC	5.92% (inactive)	
COc1ccc(-n2cccc2C=O)cc1OC		14.1 µM (active)
NC(=O)/C(=N\OC(=O)c1ccco1)c1nc(-c2ccc(Br)cc2)cs1		0.447 µM (active)
COc1ccccc1-c1ccc2ncnc(N3CCOCC3)c2c1		0.631 µM (active)
CO[C@@H]1COC(=O)[C@H](COCc2ccccc2)NC(=O)C/C=C\[C@@H](C)[C@H](OC)COC(=O)[C@@H](C)NC(=O)C/C=C\[C@H]1C	3.31% [at 11.4 µM] (inactive)	
COc1cc(/C=C\C(=O)N2CCC=CC2=O)cc(OC)c1OC		0.2 µM (active)
CC(C)CN1CCC2(CC1)CCN(S(=O)(=O)c1ccccc1)CC2	8.32% (inactive)	
Cc1cc(C)n(-c2nc(SCCN(C)C)c3c4c(sc3n2)CCCC4)n1		14.1 µM (active)
COc1cccc(OC)c1OCCCN1CCOCC1	-21.7% (inactive)	
Cc1cc(=O)oc(C)c1C(=O)NCc1cccnc1		4.47 µM (active)
Cc1nc2c(c(-c3ccccc3)c1C#N)C(=O)c1ccccc1-2		0.2 µM (active)
OC[C@@H]1O[C@@H](n2cnc3c(NC4CCCC4)ncnc32)[C@@H](O)[C@H]1O	-3.56% (inactive)	
CCNc1ncc2nc(-c3cn(C)c4ccccc34)c(=O)n(Cc3cccs3)c2n1		6.31 µM (active)
O=C(NCc1ccccc1)c1ccc2c(c1)C(=O)N(CC1CCCO1)C2=O (configuration not stated)	-10.7% (inactive)	
O=C(Nc1ccccc1)c1cc([N+](=O)[O-])ccc1Cl		0.631 µM (active)
C/C(=N\NC(=O)c1cccc(Cl)c1)c1cccc(NC(=O)C(C)C)c1		5.01 µM (active)
CCCCSc1nnc(-c2cc3c(C(F)(F)F)nn(C)c3s2)n1C		14.1 µM (active)
COc1cc(C(=O)OCC(=O)Nc2cc(C)on2)cc(OC)c1OC	-14.8% (inactive)	
O=C(CCCCn1c(=O)c2ccccc2n(CC(=O)NC2CCCC2)c1=O)NC1CCCC1	-2.45% (inactive)	
CCc1ccc(-c2cc(C(=O)NCc3ccco3)c3ccccc3n2)s1		3.55 µM (active)

Reference: PubChem BioAssay AID1851 (National Center for Advancing Translational Sciences (NCATS), 2009)
